Assay results published in the antibiotic and cytotoxicity screens of Wong et al. (2023).
Among all 39,000 compounds or so, about 3,300 (8.5%) were called active. What follows is part of a selection rich in actives, with near analogues and random picks from the rest.

Tested on: HepG2
Assay: cytotoxicity call (relative viability < 0.9)
Details: 10 µM

Row | Structure (SMILES) | cytotoxicity call
1 | C[C@H](CO)N1C[C@H](C)[C@@H](CN(C)Cc2ccc3c(c2)OCO3)Oc2c(NC(=O)C3CCOCC3)cccc2C1=O | inactive
2 | CO[C@@H](CN(C)C(=O)C1CCOCC1)[C@H](C)CN(C(=O)Nc1ccc(C(F)(F)F)cc1)[C@@H](C)CO | inactive
3 | CC(C)C(=O)Nc1cccc(Cl)c1 | inactive
4 | COc1ccc(C(=O)CC(=O)c2ccc(C(C)(C)C)cc2)cc1 | inactive
5 | COc1ccc(S(=O)(=O)N(C)C[C@H]2OCCCC[C@@H](C)Oc3ccc(NC(=O)C4CCCCC4)cc3C(=O)N([C@@H](C)CO)C[C@H]2C)cc1 | inactive
6 | Cc1noc(C)c1NC(=O)Nc1ccc2c(c1)CC(=O)N([C@H](C)CO)C[C@H](C)[C@@H](CN(C)Cc1ccc(Oc3ccccc3)cc1)O2 | inactive
7 | CN1C(=O)[C@@H](O)N(c2ccccc2)C1=O | inactive
8 | Cc1ccc(S(=O)(=O)Nc2ccc3c(c2)C(=O)N([C@@H](C)CO)C[C@@H](C)[C@H](CN(C)Cc2ccc(Cl)c(Cl)c2)OCCCC[C@@H](C)O3)cc1 | inactive
9 | COc1ccc(C[C@H]2c3cc(OC)c(OC)cc3CC[N@+]2(C)CCC(=O)OCCCCCOC(=O)CC[N@+]2(C)CCc3cc(OC)c(OC)cc3[C@@H]2Cc2ccc(OC)c(OC)c2)cc1OC | inactive
10 | COCCNCc1ccc(-c2cc3nccc(Oc4ccc(NC(=O)C5(C(=O)Nc6ccc(F)cc6)CC5)cc4F)c3s2)nc1 | active
11 | O=C(C[C@@H]1C[C@H]2c3cc(NS(=O)(=O)c4ccc(F)cc4)ccc3O[C@H]2[C@@H](CO)O1)N1CCOCC1 | inactive
12 | O=C(O)CCN1CCCC1=O | inactive
13 | C[C@@H]1CCCCO[C@H](CN(C)C(=O)Nc2ccccc2)[C@H](C)CN([C@@H](C)CO)C(=O)c2cc(NC(=O)Nc3ccc(F)cc3)ccc2O1 | inactive
14 | C[C@H](CO)N1C[C@H](C)[C@@H](CN(C)Cc2ccc(Cl)c(Cl)c2)OCCCC[C@H](C)Oc2ccc(NC(=O)Cc3ccccc3)cc2C1=O | active
15 | COc1ccc(COC[C@]23N=C4SCCCN4[C@H](c4ccccc4O2)[C@H]3CO[Si](C)(C)C(C)(C)C)cc1 | active
16 | C[C@@H]1CN([C@H](C)CO)C(=O)c2c(c3ccccc3n2C)-c2ccccc2CO[C@H]1CN(C)Cc1ccc2c(c1)OCCN2C | inactive
17 | Cc1ccc(S(=O)(=O)N(C)C[C@@H]2Oc3c(NC(=O)Nc4cccc5ccccc45)cccc3C(=O)N([C@H](C)CO)C[C@H]2C)cc1 | inactive
18 | Cc1noc(C)c1S(=O)(=O)Nc1cccc2c1O[C@@H](CN(C)S(C)(=O)=O)[C@@H](C)CN([C@H](C)CO)C2=O | inactive
19 | C[C@@H]1CCCCO[C@H](CN(C)Cc2ccncc2)[C@@H](C)CN([C@H](C)CO)C(=O)c2cc(NC(=O)Nc3ccc(C(F)(F)F)cc3)ccc2O1 | inactive
20 | CN(C)S(=O)(=O)N1CCO[C@@H]2CN(c3ncc(F)cn3)C[C@@H]21 | inactive
21 | C[C@@H]1CCCCO[C@@H](CN(C)Cc2ccncc2)[C@H](C)CN([C@@H](C)CO)C(=O)c2cc(NC(=O)Nc3ccc(C(F)(F)F)cc3)ccc2O1 | inactive
22 | C[C@H](CO)N1C[C@H](C)[C@H](CN(C)Cc2ccc3c(c2)OCO3)Oc2ccc(NS(=O)(=O)c3cn(C)cn3)cc2CC1=O | inactive
23 | COc1ccc(S(=O)(=O)N(C)C[C@@H]2OCCCC[C@H](C)Oc3ccc(NC(=O)Nc4ccc(C(F)(F)F)cc4)cc3C(=O)N([C@H](C)CO)C[C@H]2C)cc1 | inactive
